Only some compounds are listed: those with a hit (about 6.7% of all), similar ones and a draw of the others.
C diff HTS – C. difficile growth inhibition | Clostridium difficile clinical isolate growth, OD600, 24 h; hits give low values | growth activity, negative = inhibition, % at 16 µg/mL (by protocol) | actives 0.25% (n = 86,000) | AID 1259249;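 active means mean growth activity at or below -80% and every replicate also at or below -80%; inconclusive means mean at or below -80% but some replicate above -80%; inactive means mean growth activity above -80%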;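 further: 0% = DMSO wells and -100% = levofloxacin 16 µg/mL wells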
Pf Dd2 growth – P. falciparum Dd2 growth inhibition | actives 2.3% (n = 94,000) | SYBR Green, 72 h; hits give low values | AID 1159554 | activity change, % at 10 µM; in the data active means activity change below about -80%; inconclusive means no clear call, values can overlap the other calls
T cruzi growth-1 – blocks T. cruzi growth in NIH3T3 culture | inhibition, % at 8.34 µM | T. cruzi beta-gal in NIH3T3, GalScreen luminescence, 90 h | actives 5.9% (n = 77,000);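 active means mean inhibition above about 93%, with at least 55% of replicates each passing it, limit read from the data, passing the limit was not always enough; inconclusive means only one of those two conditions holds; inactive means neither condition holds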
T cruzi growth-2 – inhibitors of T. cruzi proliferation; shares compounds with T cruzi growth-1; T. cruzi beta-gal in NIH3T3, GalScreen luminescence, 90 h; inhibition, % at 8.35 µM; actives 72% (n = 5,600); AID 651739;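 active means mean replicate inhibition above about 95% and at least 55% of replicates individually reaching it, limit read from the data; inconclusive means only one of the two criteria is met; inactive means neither criterion is met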
T cruzi growth-3 – Trypanosoma cruzi proliferation inhibition. inhibition, % at 2.09 µM. T. cruzi beta-gal in NIH3T3, GalScreen luminescence, 90 h. shares compounds with T cruzi growth-1. actives 21% (n = 5,600);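 active means mean inhibition above about 95%, with at least 55% of replicates also reaching it, limit read from the data; inconclusive means meets just one of the two conditions; inactive means meets neither condition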;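 further: plate controls were neutral control median for no effect and positive control median for full effect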
NIH3T3 tox – cytotoxicity in mouse NIH/3T3 fibroblasts. shares compounds with T cruzi growth-1. NIH/3T3 viability, CellTiter-Glo ATP luminescence, 90 h. cytotoxicity (signal decrease), % at 8.35 µM. actives 14% (n = 5,600). AID 651742;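 active means mean signal decrease across replicates above about 35% based on untreated-well scatter, with enough replicates individually passing, limit read from the data; inconclusive means no rule stated though some were filed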;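 further: 0% = median of neutral control wells and 100% = median of positive control wells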
NIH3T3 tox 2 – cytotoxicity in mouse NIH/3T3 fibroblasts | actives 56% (n = 5,600) | NIH/3T3 viability, CellTiter-Glo ATP luminescence, 90 h | AID 651744 | shares compounds with T cruzi growth-1 | inhibition, % at 24.9 µM;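 active means mean loss of cell viability signal at or above a set limit, and enough replicates individually reaching it; inconclusive means meets only the mean limit or only the replicate share; inactive means meets neither condition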;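 further: 0% = median of neutral control wells and 100% = median of positive control wells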
Starred values were filed as active, the others as inactive; ? = inconclusive; nt = no result shown; ! = not confirmed by another sample.

SMILES	C diff HTS	Pf Dd2 growth	T cruzi growth-1	T cruzi growth-2	T cruzi growth-3	NIH3T3 tox	NIH3T3 tox 2
COc1ccc(NC(=O)N(C)C[C@@H]2Oc3cc(C#CCN(C)C)ccc3S(=O)(=O)N([C@H](C)CO)C[C@@H]2C)cc1	-2	3	60	nt	nt	nt	nt
COc1ccc(S(=O)(=O)N(C)C[C@@H]2Oc3ccc(NC(=O)NC4CCCCC4)cc3CC(=O)N([C@@H](C)CO)C[C@@H]2C)cc1	-5	-78	1	nt	nt	nt	nt
CCCC#Cc1cnc2c(c1)C(=O)N([C@H](C)CO)C[C@H](C)[C@H](CN(C)Cc1ccccc1)O2	1	-44	nt	nt	nt	nt	nt
Cc1ccccc1S(=O)(=O)NCC[C@@H]1CC[C@H](NC(=O)Nc2cccc(Cl)c2)[C@@H](CO)O1	nt	1	-48	nt	nt	nt	nt
CCS(=O)(=O)N1CCCCN2[C@H](CO)[C@@H](c3ccc(C#Cc4ccccn4)cc3)[C@@H]2C1	-9	9	86	nt	nt	nt	nt
C[C@@H]1CN([C@H](C)CO)S(=O)(=O)c2ccc(C#CC(C)(C)O)cc2O[C@H]1CN(C)C(=O)C1CC1	nt	8	105*	45	8	29	42*
C[C@@H]1CN([C@H](C)CO)C(=O)c2cc(C#Cc3ccccc3F)cnc2O[C@@H]1CN(C)S(=O)(=O)c1ccccc1F	-7	-40	106*!	107*	69	55*	54*
C[C@H]1CN([C@@H](C)CO)C(=O)CCCn2cc(nn2)CO[C@@H]1CN(C)C(=O)C1CC1	-3	3	4	nt	nt	nt	nt
C[C@@H]1CCCCO[C@@H](CN(C)S(=O)(=O)c2ccc(F)cc2)[C@H](C)CN([C@@H](C)CO)C(=O)c2cc(NS(=O)(=O)c3ccc(F)cc3)ccc2O1	5	-20	109*	106*	86	0	11
C[C@@H](NC(=O)[C@H]1N[C@H]2c3ccc(-c4cccnc4)c(=O)n3C[C@H]2[C@@H]1CO)c1ccccc1	3	nt	36	nt	nt	nt	nt
CCc1cnc(N2[C@H](C#N)[C@@H](c3ccc(C4=CCCCC4)cc3)[C@@H]2CO)s1	13	-20	86	nt	nt	nt	nt
C[C@H]1CN([C@@H](C)CO)C(=O)c2cc(NC(=O)Nc3ccc(C(F)(F)F)cc3)ccc2O[C@H]1CN(C)Cc1ccc(-c2ccccc2)cc1	48	8	118*	106*	?	29	104*
CCCN(C)C[C@H]1OCCCC[C@H](C)Oc2ccc(NS(=O)(=O)c3cccs3)cc2C(=O)N([C@@H](C)CO)C[C@H]1C	1	-63	nt	nt	nt	nt	nt
C[C@H]1CN([C@@H](C)CO)S(=O)(=O)c2ccc(-c3ccncc3)cc2O[C@@H]1CN(C)C(=O)C1CCCCC1	1	-44	53	nt	nt	nt	nt
CCNC(=O)[C@@H]1[C@@H](CO)[C@@H]2Cn3c(ccc(-c4ccccc4)c3=O)[C@@H]2N1Cc1ccccn1	-2	-8	11	nt	nt	nt	nt
C[C@H](CO)N1C[C@H](C)[C@@H](CN(C)S(=O)(=O)c2ccc(F)cc2)Oc2ncc(C#CC3CCCCC3)cc2C1=O	5	-39	86	nt	nt	nt	nt
COc1ccc(S(=O)(=O)Nc2ccc3c(c2)C(=O)N([C@H](C)CO)C[C@H](C)[C@@H](CN(C)C(=O)NC(C)C)O3)cc1	-3	10	-33	nt	nt	nt	nt
C[C@H](O)C#Cc1ccc2c(c1)O[C@@H](CN(C)Cc1cccnc1)[C@H](C)CN([C@@H](C)CO)S2(=O)=O	0	9	28	nt	nt	nt	nt
CO[C@@H]1CC[C@H]2CCOc3ccc(C#N)cc3C(=O)N(C)C[C@@H](OC)[C@H](C)C(=O)N(C)C[C@@H]1O2	-6	nt	45	nt	nt	nt	nt
COc1ccc(NC(=O)N(C)C[C@@H]2Oc3cc(C#CCC(C)C)ccc3S(=O)(=O)N([C@@H](C)CO)C[C@@H]2C)cc1	-8	-50	99*	106*	111*	-11	96*
Cc1noc(C)c1S(=O)(=O)Nc1ccc2c(c1)C(=O)N([C@@H](C)CO)C[C@H](C)[C@@H](CN(C)S(=O)(=O)c1cccs1)O2	-8	5	-1	nt	nt	nt	nt
CN(C)CC(=O)N1[C@H](C#N)[C@@H](c2ccc(C#CC3CCCCC3)cc2)[C@@H]1CO	1	-16	72	nt	nt	nt	nt
Cc1ccc(S(=O)(=O)N(C)C[C@@H]2OCCCC[C@H](C)Oc3ccc(NS(=O)(=O)c4cccs4)cc3C(=O)N([C@@H](C)CO)C[C@@H]2C)cc1	nt	-57	122*	98*	41	-11	-5
C[C@@H]1CN([C@@H](C)CO)C(=O)c2cc(C#Cc3ccncc3)cnc2O[C@H]1CN(C)CC1CCCC1	4	-31	88	nt	nt	nt	nt
COc1cccc(NC(=O)N(C)C[C@@H]2Oc3ncc(C#Cc4ccc(F)cc4)cc3C(=O)N([C@H](C)CO)C[C@H]2C)c1	-16	-14	117*	108*	102*	5	14
SMILES	C diff HTS	Pf Dd2 growth	T cruzi growth-1	T cruzi growth-2	T cruzi growth-3	NIH3T3 tox	NIH3T3 tox 2
COc1ccc(S(=O)(=O)Nc2ccc3c(c2)C(=O)N([C@@H](C)CO)C[C@H](C)[C@@H](CN(C)S(=O)(=O)c2ccc(OC)cc2)OCCCC[C@H](C)O3)cc1	1	-78	?	104*	53	19	-2
CO[C@@H]1CN(C)C(=O)c2cc(NC(=O)Nc3c(C)noc3C)ccc2OC[C@@H](C)N(C)C[C@H]1C	4	15	-30	nt	nt	nt	nt
COc1ccc(-c2ccc([C@H]3[C@@H](CO)N(C(=O)C4CC4)[C@H]3C#N)cc2)cc1	6	60	43	nt	nt	nt	nt
CC(C)CC#Cc1ccc2c(c1)O[C@H](CN(C)C)[C@H](C)CN([C@@H](C)CO)S2(=O)=O	8	-37	-3	nt	nt	nt	nt
CO[C@H]1CN(C)C(=O)c2ccc(NC(=O)NC(C)C)cc2OC[C@@H](C)N(Cc2ccccc2)C[C@H]1C	nt	-2	-12	nt	nt	nt	nt
O=C(c1cnccn1)N1CC[C@H]2[C@H](CO)Nc3ccc(-c4ccccc4F)cc3[C@H]21	-1	-3	99*	96*	24	17	21
C[C@H]1CN([C@@H](C)CO)C(=O)c2cccc(NC(=O)c3ccncc3)c2O[C@H]1CN(C)S(=O)(=O)c1ccccc1	2	27	1	nt	nt	nt	nt
C[C@@H]1CCCCO[C@@H](CN(C)C(=O)Nc2ccc3c(c2)OCO3)[C@@H](C)CN([C@H](C)CO)C(=O)c2cc(NS(=O)(=O)c3cccs3)ccc2O1	-2	22	25	nt	nt	nt	nt
COc1ccc(NC(=O)N(C)C[C@H]2Oc3cc(C#CCC(C)C)ccc3S(=O)(=O)N([C@@H](C)CO)C[C@@H]2C)cc1	-3	-38	95*	106*	61	13	89*
N#C[C@@H]1[C@H](c2ccccc2C2=CCCC2)[C@@H](CO)N1C(=O)CN1CCOCC1	-3	13	nt	nt	nt	nt	nt
C[C@H](CO)N1C[C@H](C)[C@H](CN(C)Cc2ccccc2F)Oc2ncc(/C=C/c3ccccc3)cc2C1=O	25	-39	95*	107*	77	17	60*
Cc1noc(C)c1NC(=O)Nc1ccc2c(c1)C(=O)N([C@H](C)CO)C[C@H](C)[C@@H](CN(C)C(=O)Nc1cccc3ccccc13)O2	nt	19	-94	nt	nt	nt	nt
C[C@H](CO)N1C[C@H](C)[C@H](CN(C)C(=O)C2CCCCC2)Oc2cc(-c3ccc(F)cc3)ccc2S1(=O)=O	-5	-30	119*	110*	71	?	100*
O=C(C[C@@H]1CC[C@H](NS(=O)(=O)c2ccc(F)cc2)[C@@H](CO)O1)NCc1ccc(Cl)c(Cl)c1	nt	-1	-31	nt	nt	nt	nt
COCCNC(=O)C[C@H]1CC[C@@H]2[C@@H](COc3ccc(NC(=O)Nc4cccc(F)c4)cc3C(=O)N2C)O1	-2	14	14	nt	nt	nt	nt

High-throughput results deposited in PubChem BioAssay by Broad Institute.
